According to PubChem BioAssay (NCI):
“And” between values parts separate entries of the source, which are not always exact repeats. Equal values may be shown once. This is part of a sample that, as a whole, favours compounds with a hit. Of some 83,000 tested, about 20% had one in any assay.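 A percent growth of 40 corresponds to 60% growth inhibition; 0 means no net growth; -100 means all cells died. Active threshold: below 10.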 The source made the active and inactive calls.

What follows are compounds tested on SK-MEL-5 melanoma (assay: NCI-60 one-dose screen, 48 h (100 = growth as untreated, 0 = no growth, -100 = all killed)). Conditions: 10 µM.
Procedure: Growth inhibition of the SK-MEL-5 human tumor cell line is measured as a screen for anti-cancer activity. Cells are grown in 96 well plates and exposed to the test compound for 48 hours. Compounds are tested at a single concentration, which is 10^-5 M for most compounds. The reported endpoint is percent growth (GI% or GIPRCNT), where numbers from 0 - 100% represent growth inhibition, and numbers from -100% - 0 represent cell death. For example, a value of 40 represents 60% growth inhibition. A value of 0 means no net growth occurred over the course of the experiment. A value of -40 indicates 40% of cells at the beginning of the experiment died by the end of the experiment. A value of -100 means all cells are dead at the end of the experiment.
NCI-60 Human Tumor Cell Lines Screen was performed using the standard one-dose NCI protocol, which is described in more detail at https://dtp.cancer.gov/discovery_development/nci-60/default.htm.
Compounds with GIPRCNT values below 10 were considered active. Activity score was based on GIPRCNT using the following formula: […]
Score is 0 for GIPRCNT values of 100 or above, 50 for GIPRCNT values of 0, and 100 for GIPRCNT values of -100.

Question: With `O=S(=O)(F)c1ccc(Cl)cc1` as the compound, how does the growth read?
Answer: 108% (inactive)

Question: With `ClCc1ccc2ccccc2n1` as the compound, how does the growth read?
Answer: 91% (inactive)

Question: With `C[C@]12CC[C@H]3[C@@H](CCC4=CC(=O)CC[C@@H]43)[C@@H]1CC[C@@H]2OC(=O)N(CCCl)N=O` as the compound, how does the growth read?
Answer: 51.3% (inactive)

Question: For `S=C=NCCc1ccccc1`, which growth is on record?
Answer: -28.2% (active)

Question: With `[O-][n+]1ccccc1S` as the compound, how does the growth read?
Answer: 48.9% (inactive)

Question: Which growth does the source give for `O=C(CBr)Nc1ccc(Cl)cc1` here?
Answer: 78.3% (inactive)

Question: `Cn1c(O)c(N=O)c(=O)n(C)c1=O` was tested. Which growth did it give?
Answer: 100% (inactive) and 98.1% (inactive)

Question: How did the growth turn out when `CC/C(=C/c1ccc(OC)cc1)[N+](=O)[O-]` was run?
Answer: 36.2% (inactive)

Question: For `COc1cc(/C=C(/C)[N+](=O)[O-])ccc1O`, which growth is on record?
Answer: 82.3% (inactive) and 64.6% (inactive)

Question: Which growth does the source give for `COC(=O)C1C(O)C(C)C(O)C(C)/C=C\C=C(C)C(=O)Nc2c(C)c(OC(C)=O)c3c(c2O)C(=O)C(C)=C2OCOC(=C23)C(C)=CC(C)(O)C(O)C(C)C1O` (stereo not given) here?
Answer: 99% (inactive)

Question: How did the growth turn out when `C/C(=C\c1ccc(Cl)c(Cl)c1)[N+](=O)[O-]` was run?
Answer: 84.5% (inactive) and 101% (inactive)

Question: Which growth does the source give for `CC[C@@H](C)[C@@H]1NC(=O)C(NC(=O)C(CC(C)C)N(C)C(=O)C2CCCN2C(=O)C(C)O)C(C)OC(=O)C(Cc2ccc(OC)cc2)N(C)C(=O)C2CCCN2C(=O)C(CC(C)C)NC(=O)C(C)C(=O)C(C(C)C)OC(=O)C[C@H]1O` (stereo not given in full) here?
Answer: -98.1% (active)

Question: How did the growth turn out when `O=C1CCC(=O)N1SC(Cl)(Cl)Cl` was run?
Answer: 99.5% (inactive)

Question: `CC(C)C1(NC(=O)C2CC3c4cccc5[nH]cc(c45)CC3N(C)C2)OC2(O)C3CCCN3C(=O)C(Cc3ccccc3)N2C1=O` (stereo not given) was tested. Which growth did it give?
Answer: 89.8% (inactive)

Question: With `C=NCC#N` as the compound, how does the growth read?
Answer: 106% (inactive) and 102% (inactive)

Question: With `CC(Cc1ccc2c(c1)OCO2)NN` (stereo not given) as the compound, how does the growth read?
Answer: 93.6% (inactive)

Question: For `[Cl][Sn]([c]1ccccc1)([c]1ccccc1)[c]1ccccc1`, which growth is on record?
Answer: -88.7% (active)

Question: `COc1ccc2c(ccc3oc([N+](=O)[O-])cc32)c1` was tested. Which growth did it give?
Answer: -80.4% (active)

Question: For `NC(Cc1ccccc1)c1ccccc1` (stereo not given), which growth is on record?
Answer: 94.1% (inactive) and 100% (inactive)

Question: With `COc1ccc(/C=C\[N+](=O)[O-])cc1OC` as the compound, how does the growth read?
Answer: 72.6% (inactive) and 56.4% (inactive)

Question: How did the growth turn out when `O=[N+]([O-])c1ccc(Br)c([N+](=O)[O-])c1` was run?
Answer: 95.8% (inactive)

Question: `COC1CC2C=C(C)/C=C/C=C/C(=O)NC(c3ccccc3)C/C=C/CCC(O)CC(=O)C2=C1O` (stereo not given) was tested. Which growth did it give?
Answer: -97.2% (active)

Question: Which growth does the source give for `C#CC1(O)CCC(C(C)(C)C)CC1` (stereo not given) here?
Answer: 105% (inactive)

Question: `CS(=N)(=O)CCC(N)C(=O)O` (stereo not given) was tested. Which growth did it give?
Answer: 110% (inactive)

Question: With `N#CCc1ccccc1` as the compound, how does the growth read?
Answer: 99.4% (inactive)

Question: Which growth does the source give for `CN(C)CC1(N)C(=O)NC(=O)NC1=O` here?
Answer: 95.1% (inactive)

Question: For `COC12c3c(C)cc(O)c4c(=O)occ(c34)C(=O)C1C13COC(=O)c4c(O)cc(C)c(c41)C(=O)C2C3OC(C)=O` (stereo not given), which growth is on record?
Answer: 111% (inactive)

Question: Which growth does the source give for `[Cl][Hg][c]1ccc2ccccc2c1` here?
Answer: -100% (active)

Question: With `COc1ccccc1[As]=[As]c1ccccc1OC` (stereo not given) as the compound, how does the growth read?
Answer: -99.3% (active)

Question: How did the growth turn out when `O=c1[nH]c2ccccc2n1C1CCN(CCCC(c2ccc(F)cc2)c2ccc(F)cc2)CC1` was run?
Answer: 23.6% (inactive) and -86.5% (active)

Question: With `COc1cc(/C=C\[N+](=O)[O-])ccc1O` as the compound, how does the growth read?
Answer: 77% (inactive) and 79.3% (inactive)

Question: How did the growth turn out when `O=[N+]([O-])/C=C\c1ccc2c(c1)OCO2` was run?
Answer: 94.3% (inactive)

Question: Which growth does the source give for `[Cl][Hg][c]1ccc(Cl)s1` here?
Answer: 46% (inactive)

Question: `COc1ccccc1/C=C/[N+](=O)[O-]` was tested. Which growth did it give?
Answer: 83.4% (inactive)

Question: `C[CH2][Hg][S]c1ccccc1C(=O)O` was tested. Which growth did it give?
Answer: -68.3% (active)

Question: `CCCCCCCC[N+]12CN3CN(CN(C3)C1)C2` was tested. Which growth did it give?
Answer: 98% (inactive)

Question: `COc1cc(/C=C/[N+](=O)[O-])cc(Br)c1OC` was tested. Which growth did it give?
Answer: 24.5% (inactive)

Question: How did the growth turn out when `Cc1cc([N+](=O)[O-])c2ccccc2[n+]1[O-]` was run?
Answer: -84% (active) and -58.2% (active)

Question: Which growth does the source give for `CC12OOC(c3ccccc31)c1c2ccc2ccccc12` (stereo not given) here?
Answer: 61.7% (inactive)

Question: `O=C(CCl)Nc1ccc(Cl)cc1` was tested. Which growth did it give?
Answer: 30.3% (inactive)
